Experimental data published in the supplement of paper PMC12645437, “Orthogonal IMiD-Degron Pairs Induce Selective Protein Degradation in Cells” (ACS Chemical Biology, 2025).
The full ranking holds about 8,300 sequences; the median of “log2 fold change of degron read counts, EGFP-low vs EGFP+ sorted cells (limma voom), compound-induced degradation” is about -1.1, and the highest 2% start at about 3.2. The full list was thinned out, with the highest values kept by preference.

Molecular target: T1, CRBN, Q96SW2
T1 chain: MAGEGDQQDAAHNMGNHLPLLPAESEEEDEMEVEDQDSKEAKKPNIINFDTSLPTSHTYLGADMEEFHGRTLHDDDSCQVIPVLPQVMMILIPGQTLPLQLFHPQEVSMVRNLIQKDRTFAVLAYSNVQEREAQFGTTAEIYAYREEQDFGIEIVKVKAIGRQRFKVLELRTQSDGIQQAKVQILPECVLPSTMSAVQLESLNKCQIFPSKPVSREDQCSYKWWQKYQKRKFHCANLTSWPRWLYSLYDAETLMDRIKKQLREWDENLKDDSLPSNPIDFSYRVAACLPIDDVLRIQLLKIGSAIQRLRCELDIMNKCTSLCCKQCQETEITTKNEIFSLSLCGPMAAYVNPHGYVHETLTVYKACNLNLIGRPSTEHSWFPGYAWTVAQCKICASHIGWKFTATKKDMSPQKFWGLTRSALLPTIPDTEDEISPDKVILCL
Assay: log2 fold change of degron read counts, EGFP-low vs EGFP+ sorted cells (limma voom), compound-induced degradation; higher = more compound-induced degradation of the degron-EGFP fusion; degrons are variants of IKZF1/3 zinc finger 2; compound dose not given here
Conditions: Jurkat, 18 h
Method: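 Pooled library of 8380 IKZF3 ZF2 degron mutants (positions 146-167 varied within the IKZF3 130-189 degron; only the varied core is printed, flanks not printed) fused to EGFP with IRES-mCherry, lentivirally expressed in Jurkat cells. mCherry+ cells were treated with one IMiD compound for 18 h (dose not stated) and FACS-sorted into EGFP-low and EGFP+ populations. Degron sequences were counted by NGS, and log2FC (EGFP-low vs EGFP+) was estimated by limma voom over 3 biological replicates.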

[1] = compound: compound 19 (5-tert-butyl-thalidomide)
[2] = compound: compound 22 (5-morpholino-thalidomide)
[3] = compound: compound 33 (diphenyl IMiD analogue)
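Also: pooled lentiviral library of zinc finger degron-EGFP fusions in mCherry-positive Jurkat cells, FACS-sorted after compound exposure, with degron abundance counted by next-generation sequencing.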

| Sequence | log2 fold change of degron read counts [1] | log2 fold change of degron read counts [2] | log2 fold change of degron read counts [3] | log2 fold change of degron read counts (compound: thalidomide) |
| --- | --- | --- | --- | --- |
| FYCNICGAFFTQKGNLLRHIKL [46F_47Y_49N_50I_52G_53A_54F_55F_67L_, Q9UKT9] | 1.22 | 1.41 | 0.651 | -0.835 |
| FYCEQCGAEFTQKGNLLRHIKL [46F_47Y_49E_50Q_52G_53A_54E_55F_67L_, Q9UKT9] | -0.252 | -0.709 | -0.311 | -2.41 |
| FHCPQCGACFTQKGNLLRHIKL [46F_47H_49P_50Q_52G_53A_54C_55F_67L_, Q9UKT9] | -0.735 | -0.785 | 0.174 | -1.82 |
| FKCPVCGAAFTQKGNLLRHIKL [46F_47K_49P_50V_52G_53A_54A_55F_67L_, Q9UKT9] | 1.7 | -0.2 | -1.11 | 0.798 |
| FECEICGHPFTQKGNLLRHIKL [46F_47E_49E_50I_52G_53H_54P_55F_67L_, Q9UKT9] | -2.97 | -3.81 | -1.95 | -1.68 |
| FWCPICGHKFTQKGNLLRHIKL [46F_47W_49P_50I_52G_53H_54K_55F_67L_, Q9UKT9] | -0.246 | -0.231 | -0.673 | -0.717 |
| FFCPICGRWFTQKGNLLRHIKL [46F_47F_49P_50I_52G_53R_54W_55F_67L_, Q9UKT9] | 1.04 | 1 | -0.146 | -0.692 |
| FVCEICGHPFTQKGNLLRHIKL [46F_47V_49E_50I_52G_53H_54P_55F_67L_, Q9UKT9] | -1.95 | -1.66 | -1.45 | -0.105 |
